Active and inactive are the calls of the source. Calls follow the shape of the dose curve; as a rule, active = well fitted curve in the direction sought with a large enough effect in the repeat runs; inconclusive = weak or mixed curves; inactive = flat fitted curve, though single readings scatter.
Assay: qHTS assay to test for compound auto fluorescence at 535 nm (green) in HEK293 cell free culture (AID 720682)
Conditions: cell-free medium, green autofluorescence 485/535 nm; series mostly up to 91.3 µM
Outline: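 Each library compound, or DMSO control, is added by pintool to medium alone, comprising DMEM and 10% FBS. Emission at 535 nm following 485 nm excitation is quantified against fluorescein.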

SMILES	outcome
CCCCC(CC)COC(=O)C(C#N)=C(c1ccccc1)c1ccccc1 (centres undefined)	inactive
O=C(Oc1ccccc1)c1ccccc1	inactive
CC1CCC(C(C)C)C(O)C1 (centres undefined)	inactive
CCCCCCCCCCCCOCCO	inactive
O=C(O)[C@H](O)[C@@H](O)[C@H](O)[C@H](O)CO	inactive
CCCSc1ccc2nc(NC(=O)OC)[nH]c2c1	inactive
O=C(O)CCCC[C@@H]1SC[C@@H]2NC(=O)N[C@@H]21	inactive
CCc1ccc(CCOc2ccc(CC3SC(=O)NC3=O)cc2)nc1 (centres undefined)	inactive
COc1ccc2cc([C@H](C)C(=O)O)ccc2c1	inactive
COCCCOc1ccnc(CS(=O)c2nc3ccccc3[nH]2)c1C (centres undefined)	inactive
O=C(O)c1cc(C(=O)O)cc(S(=O)(=O)O)c1	inactive
Cc1ccc2oc(=O)ccc2c1	inactive
Cc1occc(=O)c1O	inactive
CCN(CC)c1ccc(C(=O)c2ccccc2C(=O)O)c(O)c1	inactive
CC(c1cc2ccccc2s1)N(O)C(N)=O (centres undefined)	inactive
CC(C)c1ccc(S(=O)(=O)O)cc1	inactive
O=C(O)c1ccccc1C(c1ccc(O)cc1)c1ccc(O)cc1	inactive
OCc1cccnc1	inactive
COS(C)(=O)=O	inactive
CCCCCC/C(C=O)=C\c1ccccc1	inactive

SMILES	outcome
CCCCCC1=CCCC1=O	inactive
CCCCCOC(C)=O	inactive
C#C[C@]1(O)CC[C@H]2[C@@H]3CCC4=CC(=O)CC[C@@H]4[C@H]3CC[C@@]21C	inactive
CCCCC(CC)COC(=O)CCCCC(=O)OCC(CC)CCCC (centres undefined)	inactive
COc1ccc(NC(C)=O)cc1N	inactive
OC[C@H]1O[C@@](CO)(O[C@H]2O[C@H](CO)[C@@H](O)[C@H](O)[C@H]2O)[C@@H](O)[C@@H]1O	inactive
Cc1cccnc1	inactive
NNc1nncc2ccccc12	inactive
CC1=CCC2CC1C2(C)C (centres undefined)	inactive
O=C(O)CCCCCCCCCCC(=O)O	inactive
CCN(CC)CCCC(C)Nc1ccnc2cc(Cl)ccc12 (centres undefined)	inactive
CC(=O)Nc1ccccc1	inactive
CC(=O)CC(=O)Nc1ccccc1	inactive
OCC(CO)(CBr)CBr	inactive
CCCCCCCCC/C=C/CC1CC(=O)OC1=O (centres undefined)	inactive
CC[C@H](C)C(=O)O[C@H]1C[C@@H](C)C=C2C=C[C@H](C)[C@H](CC[C@@H]3C[C@@H](O)CC(=O)O3)[C@H]21	inactive
O=[N+]([O-])c1ccc(/C=C/c2ccc([N+](=O)[O-])cc2S(=O)(=O)O)c(S(=O)(=O)O)c1	inactive
CC1=CC(=O)NS(=O)(=O)O1	inactive
C=C(C)C(=O)Nc1ccc(Cl)c(Cl)c1	inactive
